RecA splice inh: inhibitors of M. tuberculosis RecA intein splicing. P9WHJ3. cell-free RecA intein splicing, fluorescence. inhibition, % (test concentration not listed). actives 0.75% (n = 290,000). AID 2221; in the data active means inhibition above about 30%; inconclusive means no clear call, values can overlap the other calls;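 further: 0% = vehicle wells and 100% = reference inhibitor control wells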
GDH-TPI inh: inhibits GDH-TPI coupling enzymes, artifact for Mtb FBA screen | GDH-TPI coupled enzyme counterscreen, NADH absorbance | inhibition, % at 4.8 µM | actives 1.2% (n = 360,000) | AID 588335; in the data active means inhibition above about 30%;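 further: 0% = DMSO wells and 100% = wells lacking the enzyme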
Rv3671c inh: inhibitors of M. tuberculosis serine protease Rv3671c; P9WHR9; inhibition, % at 5.96 µM; actives 0.048% (n = 320,000); in the data active means inhibition above about 38%;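 further: extracellular domain of Rv3671c used as enzyme; 0% = enzyme with DMSO and 100% = no enzyme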
Mtb betalactam: beta-lactam sensitization of Mtb H37Rv. M. tuberculosis H37Rv growth with meropenem, percent inhibition. inhibition, % at 25 µM. actives 0.27% (n = 330,000). AID 434955; call rule not given here;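 further: growth measured after seven days incubation then overnight dye step; 0% = bacteria only wells and 100% = bacteria with antibiotic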
UGM FP inh: inhibitors of M. tuberculosis UDP-galactopyranose mutase | P9WIQ1 | AID 504406 | purified UGM, fluorescence polarization probe displacement | inhibition, % at 10 µM | actives 0.06% (n = 320,000); in the data active means inhibition above about 10%, passing the limit was not always enough; inconclusive means no clear call, values can overlap the other calls
FBA Mtb inh: inhibits M. tuberculosis FBA enzyme; P9WQA3; purified M. tuberculosis FBA, fluorescence read-out; inhibition, % at 1 µM; actives 2.3% (n = 360,000); in the data active means inhibition above about 27%;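 further: 0% = vehicle and 100% = reference inhibitor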
Target sequence (P9WQA3 whole entry, looked up): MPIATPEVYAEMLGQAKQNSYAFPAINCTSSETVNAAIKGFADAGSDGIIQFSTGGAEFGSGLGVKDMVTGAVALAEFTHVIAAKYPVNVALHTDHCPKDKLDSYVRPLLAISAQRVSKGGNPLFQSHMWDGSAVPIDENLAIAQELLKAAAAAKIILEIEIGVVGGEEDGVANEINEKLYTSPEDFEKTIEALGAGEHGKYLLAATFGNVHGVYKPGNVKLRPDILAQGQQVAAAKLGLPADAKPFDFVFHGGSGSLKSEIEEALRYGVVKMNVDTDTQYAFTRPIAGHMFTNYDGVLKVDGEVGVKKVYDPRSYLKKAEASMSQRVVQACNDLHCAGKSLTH
The depositor's hits bear a star; i = inactive; ? = inconclusive; . = no result given; + = active, no number. Rows were chosen to be rich in hits. Some 4% of all compounds tested hit in one or more screens of this group.

SMILES	RecA splice inh	GDH-TPI inh	Rv3671c inh	Mtb betalactam	UGM FP inh	FBA Mtb inh
O=C1/C(=C/c2cccnc2)CC/C1=C\c1cccnc1	3.7	53.8*	-4.5	-0.9	-2.0	-3.5
Cn1c(SCc2cccc([N+](=O)[O-])c2)nc2ccccc2c1=O	.	9.2	-8.0	9.2	6.4	2.0
COc1cc(/C=N/NC(=O)C(=O)NCC2CCCO2)ccc1O (centres undefined)	-0.3	37.9*	6.4	-4.7	-2.1	-1.6
O=c1oc2ccc(Cl)cc2nc1/C=C(\O)c1ccco1	-1.8	37.4*	1.5	99.5	-0.9	-1.5
Cc1oc2cc(O)ccc2c(=O)c1N1C(=O)c2ccccc2C1=O	1.4	27.9	4.6	-39.3	0.2	10.3
CCN(CC)C(=O)Cn1cnc2sc(C(=O)N3CCN(c4ccc(OC)cc4)CC3)c(C)c2c1=O	-0.7	18.3	0.9	-2.5	0.1	2.3
Fc1ccc(-c2nc3ccccc3[nH]2)cc1	0.1	14.4	-4.7	2.3	-0.4	7.8
CCCCN(CC)CCNC(=O)CCC(=O)Nc1ccc2nc(N3CCN(C)CC3)cc(C)c2c1	-35.5	3.4	6.0	-6.1	8.1	137.5*
CCOCCCNC(=S)Nc1ccc2nc(N3CCCC3)cc(C)c2c1	-2.0	8.7	-1.0	-7.8	-1.5	17.1
CCN(c1ccccc1)S(=O)(=O)c1cc(C(=O)Oc2ccc3c(C)cc(=O)oc3c2)ccc1C	-0.1	1.9	-11.9	82.8	-0.8	+
CC(C)OCCCn1c(=NC(=O)c2ccncc2)c(C#N)cc2c(=O)n3ccccc3nc21	.	4.6	-1.6	0.4	38.1*	3.9
O=c1[nH]c2c(oc3ccccc32)c(=O)n1Cc1ccccc1	-2.3	1.9	.	-5.2	-1.6	15.9
COc1ccc(C2C(C#N)=C(SC)NC3=C2C(=O)CC(C)(C)C3)cc1 (centres undefined)	-3.6	1.4	-3.3	-9.4	-1.6	-0.9
CCn1cc(/C=C(\NC(=O)c2ccccc2Cl)C(=O)N2CCOCC2)c2ccccc21	-0.1	24.8	1.0	3.2	2.9	0.4
CN(C)CCCNC(=O)/C(=C/c1ccc(-c2ccc([N+](=O)[O-])cc2)o1)NC(=O)c1ccccc1	-0.6	31.4*	3.2	-1.8	-1.3	-3.6
CCOC(=O)C(C)N1N=C(/C=C/c2ccc(C)cc2)CCC1=O (centres undefined)	6.8	38.8*	8.9	-14.5	1.8	-3.6
O=C(c1nc2nc(-c3cccs3)cc(C(F)(F)F)n2n1)N1CCN(Cc2ccccc2)CC1	-10.0	21.9	6.3	-6.3	-1.9	144.8*
Cc1c(N=Nc2c(O)n(Cc3ccccc3)c(=O)[nH]c2=O)c(=O)n(-c2ccccc2)n1C	1.7	35.8*	-35.5	-3.2	-1.3	-5.0
Cc1noc(C)c1C(=O)OCC(=O)Nc1c(F)cccc1F	2.1	6.8	-5.4	-3.5	-1.2	-0.6
CN(C)c1ccc(C=NNC(=O)c2cccnc2)cc1	.	51.8*	.	.	.	1.4
Cc1ccc(OCC(=O)N2c3ccccc3NC(=O)C2(C)C)c([N+](=O)[O-])n1	2.8	-5.1	3.0	-2.2	1.1	-2.6
Cn1cc(-c2cccc3nncn23)cn1	.	15.5	.	.	.	5.9
Cc1ccc(-c2csc(/C(C#N)=C(\O)CN3CCN(C(=O)c4ccco4)CC3)n2)cc1	-1.3	31.3*	3.4	72.9	0.8	0.2
CCCn1c(=O)c(-c2nc3ccccc3[nH]2)c(O)c2ccccc21	0.4	18.6	3.2	27.9	-0.2	13.7
Cc1cc(C)c2c(c1)cc(C)c1nnc(SCC(=O)N3CCCc4ccccc43)n12	-4.7	8.7	-4.4	-7.3	0.7	1.4
SMILES	RecA splice inh	GDH-TPI inh	Rv3671c inh	Mtb betalactam	UGM FP inh	FBA Mtb inh
CCOC(=O)c1sc2ncnc(N3CCN(C)CC3)c2c1C	-1.4	32.8*	8.0	5.8	-0.7	8.1
CCOC(=O)/C(=N\Nc1ccc(Br)cc1)N1CC(C)OC(C)C1 (centres undefined)	-2.4	37.0*	1.9	95.9	0.9	-4.0
CCCn1ccnc1SC(C)C(=O)Nc1c(C)n(C)n(-c2ccccc2)c1=O (centres undefined)	.	-9.5	-5.2	-4.8	0.3	-0.3
Cc1ccn2c(C(=O)N/N=C\c3ccc4c(c3)OCO4)c(C)nc2c1	-3.8	46.5*	-6.4	-0.4	2.8	-0.7
CNc1nc(N)c([N+](=O)[O-])c(NCC2CCCO2)n1 (centres undefined)	-7.6	33.7*	11.2	-7.8	-1.0	-3.0
COc1ccc(C2(C(=O)c3ccccc3)C(=O)c3ccccc3C2=O)cc1	8.5	1.5	0.1	-4.4	3.4	2.8
CC(c1ccco1)N(Cc1ccco1)C(=O)Nc1ccccc1 (centres undefined)	1.5	-0.4	-2.1	-1.0	-1.1	4.5
COc1cc(OC)cc(C(=O)Nc2ccc(-c3nc4ccccc4o3)cc2)c1	1.8	1.7	-13.8	14.5	2.4	1.3
Cc1ccc2nc(-c3ccc(NC(=O)c4ccco4)cc3)[nH]c2c1	0.2	54.3*	-21.7	?	-0.5	1.0
Cc1ccc(S(=O)(=O)NCCc2nnc3ccc(NCCCOC(C)C)nn23)cc1	-2.0	0.0	2.5	-3.5	1.3	2.4
CCCc1cc(NCCOCCO)n2c(nc3ccccc32)c1C#N	.	15.0	.	.	.	+
CN(C)/C=C/C(=O)c1ccc(Cl)c([N+](=O)[O-])c1	4.3	31.1*	-14.5	-5.0	0.3	-1.6
O=C(NCc1ccncc1)c1cc(S(=O)(=O)N2CCOCC2)c(Cl)cc1Cl	-5.2	-2.1	-2.1	0.9	-1.6	-5.2
COc1ccc(C/C(O)=C(\C#N)c2nc3ccccc3s2)cc1	-2.2	46.2*	-2.1	98.8	-0.2	-2.6
CN(C)C(=O)c1cccc(-c2cnc3cccnn23)c1	.	11.1	.	.	.	132.0*
COc1ccc(-c2coc3cc(O)ccc3c2=O)cc1O	.	17.4	-4.5	-3.2	2.3	7.4
CCC(=O)Nc1ccc2oc(-c3cccnc3)nc2c1	1.6	24.7	-17.4	-2.5	2.3	171.9*
COC(=O)Cc1cc(=O)oc2cc(O)ccc12	-298.3	13.2	11.8	-0.6	-0.5	+
COc1cc(/C=N/NC(=O)CC#N)cc(Br)c1O	-1.8	15.3	-10.0	0.3	-2.0	+
COc1cc(C2(c3ccc(O)c(OC)c3)C(=O)N(C)c3ccc(Br)cc32)ccc1O	.	4.8	1.5	-2.5	2.1	1.1
S=c1[nH]nc(-c2ccc3ccccc3n2)o1	-1.5	38.1*	-1.2	-6.6	5.2	3.4
O=C(CCc1ccccc1)Nc1ccccc1C(=O)NCc1ccco1	0.7	0.0	5.7	-1.1	1.2	1.7
COc1ccccc1CNCc1cc(=O)oc2c(C)c(C)ccc12	-1.8	0.4	-4.5	6.7	-0.3	5.0
COc1ccc(/C=N/S(=O)(=O)c2ccc(C)cc2)cc1	-0.3	5.0	-5.6	-11.6	-0.7	3.1
C/C(=N\Nc1ccc(S(=O)(=O)N2CCCCC2)cn1)c1ccc(O)cc1	.	33.6*	7.8	-1.4	-1.5	-0.5

Screens from PubChem.
